From PMC7826789 (International Journal of Molecular Sciences, 2021)

Assays:
Conditions in all cases: Compound Concentration (nM):1000
[1] = tested on: WEE1
[2] = tested on: WEE2
[3] = tested on: WNK1
[4] = tested on: WNK2
[5] = tested on: WNK3
[6] = tested on: WNK4
[7] = tested on: T1, YANK1
T1 construct: gene STK32A

[8] = tested on: T2, YANK2
T2 construct: gene STK32B

[9] = tested on: T3, YANK3
T3 construct: gene STK32C

[10] = tested on: T4, YES
T4 construct: gene YES1
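Further: KINOMEscan scanMAX binding as percent activity remaining versus control; lower means stronger binding.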

Compound	Percent Control [1]	Percent Control [2]	Percent Control [3]	Percent Control [4]	Percent Control [5]	Percent Control [6]	Percent Control [7]	Percent Control [8]	Percent Control [9]	Percent Control [10]
NS(=O)(=O)c1ccc(Nc2ncc(-c3ccccc3)o2)cc1 [GW572399X]	100%	100%	89%	100%	100%	100%	100%	100%	100%	100%
NS(=O)(=O)c1ccc(N/N=C2\C(=O)Nc3ccc(Cl)cc32)cc1 [GW280670X]	100%	100%	99%	100%	100%	100%	100%	100%	100%	100%
COc1cc(/C=N/Nc2ncnc3[nH]ncc23)ccc1O [GW578748X]	100%	80%	100%	70%	64%	100%	100%	100%	100%	87%
COc1ccc2cc(-c3c(-c4ccncc4)nc(-c4ccc(S(C)(=O)=O)cc4C)n3C)ccc2c1 [SB-633825]	86%	53%	97%	78%	92%	72%	41%	26%	70%	46%
Cl.c1ccc(Cc2nc3ccc(Nc4ncnc5ccccc45)cc3[nH]2)cc1 [GR269666A]	100%	100%	100%	100%	100%	100%	100%	100%	100%	100%
C[C@@H](Oc1cc(-n2cnc3ccc(OC4CCN(C)CC4)cc32)sc1C(N)=O)c1ccccc1Cl [GSK579289A]	40%	87%	32%	7.1%	26%	2.7%	77%	100%	100%	87%
COc1cccc(-n2ncc3c(N/N=C/c4ccncc4)ncnc32)c1 [GW784752X]	100%	89%	98%	100%	100%	100%	100%	88%	100%	87%
CCc1ccc(Oc2nccc(-c3c(-c4ccc(F)cc4)ncn3C3CCNCC3)n2)cc1 [SB-242719]	100%	100%	80%	97%	89%	67%	8.8%	13%	32%	78%
CN(C)CCNC(=O)Nc1ccc(N(C)c2ccnc(Nc3ccc(CS(C)(=O)=O)cc3)n2)cc1.Cl [GW830900A]	94%	88%	92%	64%	99%	100%	68%	100%	100%	77%
COC(=O)Nc1nc2ccc(Oc3ccc(NC(=O)Nc4cc(C(F)(F)F)ccc4F)cc3)cc2s1.Cl [GW693917A]	87%	100%	76%	100%	100%	67%	100%	100%	94%	51%
COc1ccc2c(-c3ccnc(Nc4cccc(OC(F)(F)F)c4)n3)cnn2n1 [GW810372X]	100%	100%	100%	61%	90%	100%	100%	100%	100%	100%
COc1cc2ncn(-c3cc(O[C@H](C)c4ccccc4Cl)c(C(N)=O)s3)c2cc1OC [GSK237701A]	100%	76%	2.9%	6.1%	0.8%	11%	91%	100%	92%	87%
CN1CCN(C(=O)c2ccc(NC(=O)Nc3ccc(N(C)c4ccnc(Nc5ccc(CS(C)(=O)=O)cc5)n4)cc3)cc2)CC1.Cl [GW830263A]	100%	99%	94%	67%	93%	100%	68%	100%	100%	96%
Nc1ncnc2occ(-c3ccc(NC(=O)Nc4cc(C(F)(F)F)ccc4F)cc3)c12 [GW770249X]	100%	100%	96%	100%	100%	100%	99%	100%	100%	98%
NS(=O)(=O)c1ccc(N/N=C2\C(=O)Nc3ccc(C(=O)NCCc4c[nH]cn4)cc32)cc1 [GW300660X]	100%	100%	100%	100%	95%	100%	100%	100%	100%	100%
CN(C)c1cc2c(Nc3ccc4c(cnn4Cc4ccccc4)c3)ncnc2cn1 [GW282974X]	83%	72%	100%	100%	100%	91%	100%	100%	100%	67%
Cl.O=S1CCN(Cc2ccc(-c3ccc4ncnc(Nc5ccc(OCc6ccccc6)c(F)c5)c4c3)o2)CC1 [GW576924A]	100%	100%	100%	100%	100%	100%	100%	100%	100%	100%
O=C1Nc2ccc(C(=O)c3ccco3)cc2C1=Cc1cc(Cl)c(O)c(Cl)c1 [GW406108X]	100%	100%	89%	100%	93%	100%	100%	100%	100%	100%
COc1ccccc1-c1cc(/C=C2\C(=O)Nc3ncc(Br)cc32)cc(Br)c1O [GW442130X]	100%	100%	100%	100%	98%	100%	92%	94%	100%	100%
COc1ccc2[nH]c3c4[nH]c5ccc(OC)cc5c4c4c(c3c2c1)C(=O)NC4=O [GW296115X]	53%	87%	91%	66%	92%	88%	69%	97%	84%	73%

Compound	Percent Control [1]	Percent Control [2]	Percent Control [3]	Percent Control [4]	Percent Control [5]	Percent Control [6]	Percent Control [7]	Percent Control [8]	Percent Control [9]	Percent Control [10]
Cc1cc(O)cc(C)c1/C=C/c1cncc(C(N)=O)c1 [GW435821X]	100%	100%	100%	100%	93%	100%	100%	100%	100%	100%
NS(=O)(=O)c1ccc(N/N=C2\C(=O)Nc3ccc(-c4cnco4)cc32)cc1 [GW276655]	88%	72%	87%	100%	56%	100%	56%	100%	63%	69%
COc1cc(C=NNc2ncnc3c2cnn3-c2ccccc2)ccc1O [GW513184X]	96%	100%	97%	100%	100%	100%	89%	100%	100%	74%
Cl.O=C(Nc1ccc(Oc2ccc3[nH]c(NC(=O)c4ccco4)nc3c2)cc1)Nc1cc(C(F)(F)F)ccc1F [GW683134A]	100%	100%	90%	100%	100%	100%	82%	100%	100%	61%
Cl.O=C(Nc1ccc(Oc2ccc3[nH]c(NC(=O)c4ccccc4)nc3c2)cc1)Nc1cc(C(F)(F)F)ccc1F [GW709042A]	100%	100%	91%	100%	88%	100%	88%	100%	100%	100%
Cl.O=C(O[C@H]1CN[C@H](C#Cc2cc3ncnc(Nc4ccc5c(cnn5Cc5ccccc5)c4)c3s2)C1)N1CCOCC1 [GSK200398A]	89%	96%	80%	94%	100%	95%	100%	100%	100%	98%
CCS(=O)(=O)c1ccc(OC)c(Nc2ncc(-c3cccc(OC)c3)o2)c1 [GW580509X]	100%	100%	99%	100%	100%	100%	100%	100%	100%	74%
CC(C)COC(=O)c1ccc2c(c1)/C(=C/Nc1ccc(S(N)(=O)=O)cc1)C(=O)N2 [GW416981X]	100%	100%	100%	100%	100%	100%	100%	100%	100%	100%
NS(=O)(=O)c1ccc(N/N=C2\C(=O)Nc3ccc(C(=O)NCc4ccncc4)cc32)cc1 [GW300657X]	93%	59%	92%	78%	95%	73%	100%	100%	100%	100%
CCS(=O)(=O)c1ccc(OC)c(Nc2ncc(-c3cccc(F)c3)o2)c1 [GW621970X]	100%	100%	90%	100%	97%	100%	100%	100%	100%	43%
COc1cc(C)c(N(C)C(=O)CN(C)C)cc1Nc1nc(Nc2cccc(F)c2C(N)=O)c2cc[nH]c2n1 [GSK2219385]	100%	90%	100%	100%	100%	81%	87%	100%	85%	96%
CCn1c(-c2nonc2N)nc2c(C#CC(C)(C)O)nc(OCCNC)cc21.Cl [GSK949675]	92%	100%	100%	100%	100%	51%	87%	89%	100%	100%
COc1cccc(-c2c[nH]c3c(N/N=C/c4ccncc4)ncnc23)c1 [GW814408X]	100%	98%	96%	75%	99%	100%	90%	100%	100%	61%
COc1cc(N2CCN(C(C)C)CC2)ccc1Nc1nc(Nc2ccc(F)cc2C(=O)NC[C@@H](O)CO)c2cc[nH]c2n1 [GSK1392956A]	96%	100%	92%	100%	100%	69%	100%	100%	100%	99%
COc1cc2ncnc(Nc3ccc4c(cnn4Cc4ccccc4)c3)c2cc1OC.Cl [GW282449A]	100%	100%	94%	100%	100%	100%	100%	100%	100%	67%
COc1ccc(COc2ccc(Cc3cnc(N)nc3N)cc2OC)cc1 [GW632580X]	98%	83%	98%	84%	92%	82%	100%	100%	100%	82%
C/C(Nc1ccc(S(N)(=O)=O)cc1)=C1/C(=O)Nc2ccccc21 [GW335962X]	100%	95%	90%	93%	100%	100%	100%	100%	88%	100%
O=C(Nc1n[nH]c2nc(-c3ccc(O)cc3)c(Br)cc12)C1CC1 [SB-725317]	100%	100%	84%	98%	100%	98%	100%	100%	100%	100%
CC1=C(C(=O)Nc2ccc3[nH]ncc3c2)C(c2ccc3ccccc3c2)CC(=O)N1 (stereo not shown) [GSK270822A]	93%	62%	92%	85%	86%	76%	83%	88%	96%	68%
CC1=C(C(=O)Nc2ccc3[nH]ncc3c2)C(c2ccc(Cl)c(Cl)c2)CC(=O)N1 (stereo not shown) [GSK299115A]	84%	73%	95%	100%	69%	82%	93%	82%	99%	81%
